According to the supplement of paper PMC10849652:
Targets with a hit are over-represented here; the source holds about 7,900 in all. About 0.6% of all pairs of compound and target were hits.

Assays:
Experiment in all cases: log2 fold change, soluble protein after heating vs DMSO (PISA); higher = thermal stabilisation; K562 cells, 10 uM, 30 min; active = over 0.2 and 3.5 SD of the protein, either way, in both replicates (recomputed)
saracatinib = compound: CN1CCN(CCOc2cc(OC3CCOCC3)c3c(Nc4c(Cl)ccc5c4OCO5)ncnc3c2)CC1 [saracatinib]
Outline: (§1)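 Thermal stability values are relative to control samples and come from duplicates. They are expressed as log2 fold changes. For measurement, K562 cells (2×10^6 cells/mL) received 10 μM compound for 30 min, and aliquots were heated for 3 min over 48°C-58°C, pooled, and extracted at 4°C in PBS with 0.5% NP-40. Soluble protein, the supernatant after 21,000xg for 90 min, was quantified by TMTpro 16plex LC-MS/MS with equalised channel sums.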

sotrastaurin = compound: CN1CCN(c2nc(C3=C(c4c[nH]c5ccccc45)C(=O)NC3=O)c3ccccc3n2)CC1 [sotrastaurin]
Outline: as §1

alvocidib = compound: CN1CC[C@H](c2c(O)cc(O)c3c(=O)cc(-c4ccccc4Cl)oc23)[C@H](O)C1 [alvocidib]
Outline: as §1

Tubastatin A = compound: CN1CCc2c(c3ccccc3n2Cc2ccc(C(=O)NO)cc2)C1 [Tubastatin A]
Outline: as §1

[1] = compound: CNC(=O)C1=CC=CC=C1NC2=NC(=NC=C2Cl)NC3=C(C=C(C=C3)N4CCOCC4)OC
Outline: as §1

defactinib = compound: CNC(=O)c1ccc(Nc2ncc(C(F)(F)F)c(NCc3nccnc3N(C)S(C)(=O)=O)n2)cc1 [defactinib]
Outline: as §1

rucaparib = compound: CNCc1ccc(-c2[nH]c3cc(F)cc4c3c2CCNC4=O)cc1 [rucaparib]
Outline: as §1

[2] = compound: CNc1nc(-c2ccc3c(N)n[nH]c3c2)cc(N2C[C@@H](C(=O)NC3CCCCC3)CC[C@H]2C)n1
Outline: as §1

encorafenib = compound: COC(=O)N[C@@H](C)CNc1nccc(-c2cn(C(C)C)nc2-c2cc(Cl)cc(NS(C)(=O)=O)c2F)n1 [encorafenib]
Outline: as §1

[3] = compound: COC(=O)[C@H](CCSC)NC(=O)C1=C(C=C(C=C1)NC[C@H](CS)N)C2=CC=CC=C2
Outline: as §1

[4] = compound: COC1=CC=C(C=C1)CN2C=CC3=C2C=C(C=C3)C(=O)NO
Outline: as §1

filanesib = compound: CON(C)C(=O)N1N=C(c2cc(F)ccc2F)S[C@@]1(CCCN)c1ccccc1 [filanesib]
Outline: as §1

zotarolimus = compound: CO[C@H]1C[C@@H]2CC[C@@H](C)[C@@](O)(O2)C(=O)C(=O)N2CCCC[C@H]2C(=O)O[C@H]([C@H](C)C[C@@H]2CC[C@H](n3cnnn3)[C@H](OC)C2)CC(=O)[C@H](C)/C=C(\C)[C@@H](O)[C@@H](OC)C(=O)[C@H](C)C[C@H](C)/C=C/C=C/C=C/1C [zotarolimus]
Outline: as §1

idasanutlin = compound: COc1cc(C(=O)O)ccc1NC(=O)[C@@H]1N[C@@H](CC(C)(C)C)[C@](C#N)(c2ccc(Cl)cc2F)[C@H]1c1cccc(Cl)c1F [idasanutlin]
Outline: as §1

alisertib = compound: COc1cc(Nc2ncc3c(n2)-c2ccc(Cl)cc2C(c2c(F)cccc2OC)=NC3)ccc1C(=O)O [alisertib]
Outline: as §1

[5] = compound: COc1cc2nc(-c3cc(F)ccc3O)nc(N[C@@H]3CNC[C@H]3C(C)(C)O)c2cc1OC
Outline: as §1

gefitinib = compound: COc1cc2ncnc(Nc3ccc(F)c(Cl)c3)c2cc1OCCCN1CCOCC1 [gefitinib]
Outline: as §1

[6] = compound: COc1cccc2cc(-c3nc([C@H]4CC[C@H](C(=O)O)CC4)n4ncnc(N)c34)[nH]c12
Outline: as §1

lapatinib = compound: CS(=O)(=O)CCNCc1ccc(-c2ccc3ncnc(Nc4ccc(OCc5cccc(F)c5)c(Cl)c4)c3c2)o1 [lapatinib]
Outline: as §1

pictilisib = compound: CS(=O)(=O)N1CCN(Cc2cc3nc(-c4cccc5[nH]ncc45)nc(N4CCOCC4)c3s2)CC1 [pictilisib]
Outline: as §1

Measured: log2 fold change

RARS (UniProt P54136)
Chain of UniProt P54136 (P54136 whole entry, looked up): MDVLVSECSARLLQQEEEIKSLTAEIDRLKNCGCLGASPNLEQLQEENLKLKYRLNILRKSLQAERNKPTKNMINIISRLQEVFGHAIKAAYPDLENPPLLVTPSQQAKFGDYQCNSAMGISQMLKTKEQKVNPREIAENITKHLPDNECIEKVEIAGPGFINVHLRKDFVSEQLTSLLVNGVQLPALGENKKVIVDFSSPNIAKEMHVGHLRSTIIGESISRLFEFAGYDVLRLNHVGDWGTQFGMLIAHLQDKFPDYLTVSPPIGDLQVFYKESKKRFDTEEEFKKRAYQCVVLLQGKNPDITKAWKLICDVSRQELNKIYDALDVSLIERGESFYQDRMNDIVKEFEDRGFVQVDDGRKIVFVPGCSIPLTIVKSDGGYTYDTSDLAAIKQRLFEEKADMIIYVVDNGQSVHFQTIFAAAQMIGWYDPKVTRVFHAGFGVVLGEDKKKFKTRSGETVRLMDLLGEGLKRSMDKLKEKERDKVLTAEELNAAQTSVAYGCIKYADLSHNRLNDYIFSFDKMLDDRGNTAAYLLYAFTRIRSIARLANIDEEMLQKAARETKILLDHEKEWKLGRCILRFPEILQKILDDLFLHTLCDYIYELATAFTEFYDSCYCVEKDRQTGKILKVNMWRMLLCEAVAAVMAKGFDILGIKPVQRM
inactive: saracatinib -0.103 | sotrastaurin -0.192 | alvocidib 0.151 | Tubastatin A 0.008 | [1] -0.073 | defactinib 0.187 | rucaparib 0.367 | [2] 0.138 | encorafenib 0.217 | [3] -0.024 | [4] -0.045 | filanesib 0.079 | zotarolimus 0.049 | idasanutlin 0.052 | alisertib -0.059 | [5] -0.032 | gefitinib -0.025 | [6] -0.203 | lapatinib -0.008 | pictilisib -0.07

RUFY1 (UniProt Q96T51)
Chain of UniProt Q96T51 (Q96T51 whole entry, looked up): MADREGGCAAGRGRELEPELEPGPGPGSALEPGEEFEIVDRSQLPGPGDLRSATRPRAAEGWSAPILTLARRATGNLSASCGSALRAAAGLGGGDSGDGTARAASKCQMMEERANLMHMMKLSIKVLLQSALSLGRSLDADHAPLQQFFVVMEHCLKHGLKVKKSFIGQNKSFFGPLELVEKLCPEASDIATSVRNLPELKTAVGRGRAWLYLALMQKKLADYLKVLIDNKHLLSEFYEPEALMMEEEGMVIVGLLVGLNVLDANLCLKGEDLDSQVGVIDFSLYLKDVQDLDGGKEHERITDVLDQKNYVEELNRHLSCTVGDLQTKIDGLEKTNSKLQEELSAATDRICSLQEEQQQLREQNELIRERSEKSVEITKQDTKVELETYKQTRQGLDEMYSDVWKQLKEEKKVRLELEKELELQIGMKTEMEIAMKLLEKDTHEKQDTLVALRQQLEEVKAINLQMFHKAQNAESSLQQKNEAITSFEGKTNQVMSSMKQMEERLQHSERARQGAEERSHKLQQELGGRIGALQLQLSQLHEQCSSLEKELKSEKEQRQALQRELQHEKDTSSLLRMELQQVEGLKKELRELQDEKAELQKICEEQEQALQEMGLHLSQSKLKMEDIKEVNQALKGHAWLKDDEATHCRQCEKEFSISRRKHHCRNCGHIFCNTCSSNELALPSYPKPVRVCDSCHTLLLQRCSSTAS
inactive: saracatinib -0.037 | sotrastaurin -0.174 | alvocidib -0.041 | Tubastatin A -0.012 | [1] 0.045 | defactinib -0.071 | rucaparib 0.032 | [2] -0.09 | encorafenib 0.077 | [3] -0.02 | [4] -0.015 | filanesib 0.005 | zotarolimus 0.056 | idasanutlin -0.049 | alisertib 0.047 | [5] 0.02 | gefitinib -0.004 | [6] -0.053 | lapatinib -0.035 | pictilisib -0.009

RPTOR (UniProt Q8N122)
Chain of UniProt Q8N122 (Q8N122 whole entry, looked up): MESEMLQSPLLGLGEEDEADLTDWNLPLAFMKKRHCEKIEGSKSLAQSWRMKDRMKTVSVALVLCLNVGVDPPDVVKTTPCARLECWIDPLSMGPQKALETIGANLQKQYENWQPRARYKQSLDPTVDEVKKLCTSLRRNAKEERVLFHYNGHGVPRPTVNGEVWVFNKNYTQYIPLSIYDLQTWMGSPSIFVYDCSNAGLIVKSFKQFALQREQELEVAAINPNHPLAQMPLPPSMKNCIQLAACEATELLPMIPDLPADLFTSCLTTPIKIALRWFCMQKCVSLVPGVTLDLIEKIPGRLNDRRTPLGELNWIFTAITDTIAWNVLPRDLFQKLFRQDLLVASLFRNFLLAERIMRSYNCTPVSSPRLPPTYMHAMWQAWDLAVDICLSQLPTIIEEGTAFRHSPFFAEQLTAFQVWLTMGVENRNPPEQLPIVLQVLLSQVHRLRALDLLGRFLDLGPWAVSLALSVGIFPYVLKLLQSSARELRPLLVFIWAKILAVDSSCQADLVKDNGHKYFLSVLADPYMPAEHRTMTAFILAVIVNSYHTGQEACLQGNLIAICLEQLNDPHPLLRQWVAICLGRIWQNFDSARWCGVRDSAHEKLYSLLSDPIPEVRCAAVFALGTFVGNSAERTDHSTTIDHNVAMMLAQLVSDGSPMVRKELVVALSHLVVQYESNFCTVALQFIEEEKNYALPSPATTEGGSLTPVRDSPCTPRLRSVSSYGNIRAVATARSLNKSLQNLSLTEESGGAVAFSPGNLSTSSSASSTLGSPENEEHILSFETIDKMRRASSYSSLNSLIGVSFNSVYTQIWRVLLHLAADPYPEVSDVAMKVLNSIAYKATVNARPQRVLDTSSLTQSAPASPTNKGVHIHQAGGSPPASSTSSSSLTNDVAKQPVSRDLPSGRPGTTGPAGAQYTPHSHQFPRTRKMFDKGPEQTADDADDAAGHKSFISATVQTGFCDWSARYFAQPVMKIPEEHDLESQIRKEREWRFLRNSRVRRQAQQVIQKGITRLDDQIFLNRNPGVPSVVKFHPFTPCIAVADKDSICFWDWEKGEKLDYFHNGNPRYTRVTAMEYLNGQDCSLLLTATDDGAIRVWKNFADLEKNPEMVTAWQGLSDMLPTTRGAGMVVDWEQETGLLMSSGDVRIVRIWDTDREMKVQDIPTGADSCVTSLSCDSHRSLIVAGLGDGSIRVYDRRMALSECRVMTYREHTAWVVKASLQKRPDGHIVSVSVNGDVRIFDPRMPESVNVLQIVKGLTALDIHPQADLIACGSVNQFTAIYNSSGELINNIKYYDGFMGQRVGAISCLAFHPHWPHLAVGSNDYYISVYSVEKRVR
inactive: saracatinib -0.005 | sotrastaurin -0.01 | alvocidib 0.123 | Tubastatin A 0.027 | [1] -0.044 | defactinib -0.074 | rucaparib -0.068 | [2] 0.033 | encorafenib 0.047 | [3] -0.039 | [4] 0.042 | filanesib -0.077 | zotarolimus -0.194 | idasanutlin -0.066 | alisertib -0.054 | [5] -0.056 | gefitinib 0.007 | [6] -0.072 | lapatinib 0.028 | pictilisib -0.022

RNF167 (UniProt Q9H6Y7)
inactive: saracatinib -0.03 | sotrastaurin 0.064 | alvocidib 0.055 | Tubastatin A -0.021 | [1] 0.035 | defactinib 0.059 | [2] 0.042 | [3] -0.006 | [4] -0.062 | filanesib -0.032 | zotarolimus -0.033 | idasanutlin 0.018 | alisertib -0.014 | [5] -0.084 | gefitinib -0.013 | [6] 0.016 | lapatinib 0.024 | pictilisib -0.029

RCOR1 (UniProt Q9UKL0)
Chain of UniProt Q9UKL0 (Q9UKL0 whole entry, looked up): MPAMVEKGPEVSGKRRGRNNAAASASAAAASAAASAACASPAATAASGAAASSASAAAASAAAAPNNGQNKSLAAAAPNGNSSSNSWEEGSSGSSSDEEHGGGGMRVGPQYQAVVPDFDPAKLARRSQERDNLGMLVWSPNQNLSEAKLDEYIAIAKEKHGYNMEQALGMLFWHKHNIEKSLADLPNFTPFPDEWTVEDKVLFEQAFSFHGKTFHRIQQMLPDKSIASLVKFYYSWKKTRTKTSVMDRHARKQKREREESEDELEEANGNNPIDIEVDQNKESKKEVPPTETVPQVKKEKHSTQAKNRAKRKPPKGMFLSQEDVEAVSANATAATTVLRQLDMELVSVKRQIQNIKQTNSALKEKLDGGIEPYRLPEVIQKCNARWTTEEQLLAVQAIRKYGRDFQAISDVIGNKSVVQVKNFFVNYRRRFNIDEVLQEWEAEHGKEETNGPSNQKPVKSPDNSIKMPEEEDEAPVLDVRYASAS
inactive: saracatinib -0.011 | sotrastaurin -0.047 | alvocidib -0.066 | Tubastatin A 0.028 | [1] -0.017 | defactinib -0.119 | rucaparib -0.005 | [2] 0.073 | encorafenib 0 | [3] -0.002 | [4] -0.039 | filanesib 0.002 | zotarolimus -0.044 | idasanutlin 0 | alisertib 0.013 | [5] 0.003 | gefitinib -0.002 | [6] 0.015 | lapatinib 0.019 | pictilisib 0.005

SEC23A (UniProt Q15436)
Chain of UniProt Q15436 (Q15436 whole entry, looked up): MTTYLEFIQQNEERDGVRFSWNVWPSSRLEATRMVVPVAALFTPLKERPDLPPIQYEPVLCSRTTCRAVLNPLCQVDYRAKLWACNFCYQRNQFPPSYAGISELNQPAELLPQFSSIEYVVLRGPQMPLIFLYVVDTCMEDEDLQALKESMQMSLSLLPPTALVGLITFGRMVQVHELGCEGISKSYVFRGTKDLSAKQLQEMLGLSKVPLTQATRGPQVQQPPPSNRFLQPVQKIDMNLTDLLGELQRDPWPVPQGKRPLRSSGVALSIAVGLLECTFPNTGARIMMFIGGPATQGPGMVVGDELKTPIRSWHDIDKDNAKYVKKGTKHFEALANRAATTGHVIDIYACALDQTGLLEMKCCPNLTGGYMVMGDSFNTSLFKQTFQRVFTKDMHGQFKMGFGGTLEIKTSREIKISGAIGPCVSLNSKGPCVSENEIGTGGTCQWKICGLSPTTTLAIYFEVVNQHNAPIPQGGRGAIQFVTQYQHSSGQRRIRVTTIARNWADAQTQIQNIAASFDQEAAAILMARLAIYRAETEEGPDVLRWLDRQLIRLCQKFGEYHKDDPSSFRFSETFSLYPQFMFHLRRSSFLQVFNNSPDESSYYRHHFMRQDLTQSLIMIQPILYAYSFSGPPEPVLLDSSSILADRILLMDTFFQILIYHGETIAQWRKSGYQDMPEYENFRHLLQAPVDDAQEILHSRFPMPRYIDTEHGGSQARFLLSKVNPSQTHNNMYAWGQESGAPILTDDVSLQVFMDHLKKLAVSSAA
active: rucaparib 0.296
inactive: saracatinib 0.133 | sotrastaurin 0.008 | alvocidib -0.066 | Tubastatin A -0.008 | [1] -0.019 | defactinib -0.078 | [2] 0.037 | encorafenib -0.171 | [3] -0.035 | [4] 0.024 | filanesib 0.013 | zotarolimus 0.025 | idasanutlin -0.026 | alisertib -0.027 | [5] 0.043 | gefitinib 0.007 | [6] 0.01 | lapatinib -0.045 | pictilisib 0.049

RBM4 (UniProt Q9BWF3)
Chain of UniProt Q9BWF3 (Q9BWF3 whole entry, looked up): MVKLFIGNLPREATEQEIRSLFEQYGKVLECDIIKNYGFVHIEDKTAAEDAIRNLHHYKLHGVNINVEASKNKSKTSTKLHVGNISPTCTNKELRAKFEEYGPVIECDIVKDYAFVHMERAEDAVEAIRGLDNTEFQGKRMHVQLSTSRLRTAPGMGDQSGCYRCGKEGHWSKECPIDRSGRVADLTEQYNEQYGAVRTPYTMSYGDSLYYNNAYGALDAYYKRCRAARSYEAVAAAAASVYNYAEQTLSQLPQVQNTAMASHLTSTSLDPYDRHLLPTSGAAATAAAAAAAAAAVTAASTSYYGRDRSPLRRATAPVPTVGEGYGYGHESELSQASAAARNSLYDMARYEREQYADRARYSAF
inactive: saracatinib 0.024 | sotrastaurin -0.1 | alvocidib -0.037 | Tubastatin A 0.017 | [1] -0.052 | defactinib -0.055 | rucaparib 0.157 | [2] -0.036 | encorafenib 0.063 | [3] 0.025 | [4] -0.071 | filanesib 0.065 | zotarolimus 0.035 | idasanutlin 0.051 | alisertib 0.038 | [5] -0.036 | gefitinib -0.04 | [6] -0.038 | lapatinib 0.024 | pictilisib 0.005

SDHAF4 (UniProt Q5VUM1)
Chain of UniProt Q5VUM1 (Q5VUM1 whole entry, looked up): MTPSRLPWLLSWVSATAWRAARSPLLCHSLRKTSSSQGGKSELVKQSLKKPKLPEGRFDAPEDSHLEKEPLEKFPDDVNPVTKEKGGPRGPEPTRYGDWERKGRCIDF
inactive: saracatinib 0.139 | sotrastaurin 0.072 | alvocidib 0.079 | Tubastatin A 0.086 | [1] -0.037 | rucaparib -0.067 | [2] -0.032 | encorafenib -0.01 | [4] -0.072 | filanesib 0.034 | zotarolimus -0.01 | idasanutlin -0.223 | alisertib -0.073 | [5] -0.026 | gefitinib 0.026 | [6] 0.096 | lapatinib -0.154
